Compound activity (PubChem BioAssay)
TDP-43 yeast inh: qHTS of TDP-43 Inhibitors; TDP-43 expressing yeast growth rescue, BacTiter-Glo, 24 h; Potency, µM (highest dose often 46.1 µM), actives largely listed as activators; 1.8% of 410,000 active; also: nearly all actives have a fitted effect of over 50% in size
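Growth rescue of TDP-43-toxic yeast measured as ATP luminescence (BacTiter-Glo). Cells grown to mid-log in raffinose, induced in galactose at OD600=0.02, exposed to compound 24 hr at 30 deg C.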
FUS yeast rescue: qHTS for Suppressors of FUS Proteinopathy: Primary screen using FUS-linked yeast assay; S. cerevisiae FUS-expressing, growth rescue, OD600, 24 h; Potency, µM (top dose mostly 76.6 µM), actives largely listed as activators; 0.24% of 390,000 active; also: nearly all actives have a fitted effect of over 55% in size
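Yeast expressing FUS under galactose induction, OD 0.005 in 2% galactose medium; compounds in a dilution series, 24 h at 30C. Growth rescue by absorbance at 600 nm; CP55940 positive control, DMSO negative.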
uPA generation: qHTS for Inhibitors of Cell Surface uPA Generation; Potency, µM (series often up to 38.3 µM), actives largely listed as inhibitors; 0.31% of 330,000 active; cell surface uPA generation assay, qHTS; active = well fitted inhibition curve with a large enough effect; inconclusive = small, poorly fitted or top-dose-only effect; inactive = no such curve, though single readings can be large or run the other way; tested in mouse RAW 264.7 cells; also: nearly all actives have a fitted effect of over 55% in size
Abeta rescue: qHTS for compounds that reverse cellular toxicity of Amyloid beta (A-beta) peptide in yeast: Primary Screen; AID 1347071, 2019; yeast expressing A-beta42, growth rescue, OD600, 48 h; response scale: 0% DMSO, 100% iron-clioquinol control; Potency, µM (top dose mostly 46.1 µM), most hits filed as activators; 0.063% of 410,000 active; also: nearly all actives have a fitted effect of over 55% in size
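Growth rescue measured by 600 nm absorbance after 48 h yeast culture at 30 C with compound. Values normalized between DMSO and an equimolar ferric chloride plus clioquinol control.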
aSyn rescue: qHTS of alpha-syn Inhibitors | Yeast expressing alpha-synuclein, growth rescue, BacTiter-Glo, 24 h | 0.14% of 370,000 active | Potency, µM (series often up to 46.1 µM), most hits filed as activators; also: nearly all actives have a fitted effect of over 65% in size
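Galactose-induced alpha-syn yeast (OD600=0.02, raffinose-pregrown) + pinned cpd, 24 hr, 30 deg C; growth by BacTiter-Glo luminescence. Growth restoration scores as activation.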
BCR signal inh: qHTS Assay to Find Inhibitors of Chronic Active B-Cell Receptor Signaling; ABC-DLBCL IkBa-CBG/CBR reporter, luminescence ratio, 4 h; Potency, µM (highest dose often 46.1 µM), usual class: inhibitors; 0.05% of 340,000 active; AID 493014, 2011; active = well fitted inhibition curve with a large enough effect in the signal ratio, with a control signal flat, not every such curve was filed as active; inconclusive = small, poorly fitted or top-dose-only effect, or effect the other way, or a change in a side signal; the % refers to the signal ratio
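TMD8 human ABC-DLBCL cells with doxycycline-inducible IκBα–green luciferase fusion and unfused red luciferase, in 0.5% FBS medium; compounds up to 46 uM, 4 h at 37C. Green/red luminescence ratio, filter-overlap corrected, fitted to concentration-response curves.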
A number is an active result; 0 = inactive; ? = inconclusive; - = no result given. Rows were chosen to be rich in hits. Some 2.3% of all compounds tested hit in one or more screens of this group. Unless noted, calls follow the shape of the dose curve; as a rule, active = well fitted curve in the direction sought with a large enough effect; inconclusive = small, poorly fitted or top-dose-only effect, or another doubt; inactive = no such curve, though single readings can be large; an effect the other way counts as inactive or inconclusive.

SMILES	TDP-43 yeast inh	FUS yeast rescue	uPA generation	Abeta rescue	aSyn rescue	BCR signal inh
N/C(=N\OC(=O)C1CCCCC1)c1ccc(Br)cc1	?	0	0	0	0	?
Cc1cc2cc(C(=O)N3CCc4c([nH]c5ccccc45)C3c3ccccn3)ccc2o1 (stereo unspecified)	25µM	?	0	0	?	?
CCn1c(=O)c2cc(C(=O)N3CCOCC3)sc2c2ccccc21	0	0	0	0	0	0
O=C(NCC1CCCO1)c1ccccc1NS(=O)(=O)c1cc([N+](=O)[O-])ccc1Cl (stereo unspecified)	0	-	0	0	22µM	0
COc1ccc(-c2csc(C(C)(NC(C)=O)c3ccc(OC)cc3)n2)cc1 (stereo unspecified)	?	0	-	0	0	-
COc1cc(OC)cc(-c2c(C#Cc3ccsc3)c3cc(-c4ccc(OC)nc4)ccc3n2C)c1	0	0	0	0	0	0
Cc1ccc(-n2c(SCc3nc(-c4ccc(Cl)cc4)no3)nnc2-c2ccncc2)cc1	35.5µM	?	-	0	-	-
CC1CC(C)CN(C(=O)c2ccc3c(c2NCCO)C(=O)c2ccccc2C3=O)C1 (stereo unspecified)	17.8µM	0	0	0	0	?
Cc1c(C(=O)c2ccccc2C(=O)O)sc2ccccc12	11µM	0	0	0	0	0
COc1ccc(-c2csc(-c3cccnc3)n2)cc1C	16µM	0	0	0	0	?
COc1ccc(C2=CC(=O)OC3(CCCC3)O2)cc1	16µM	0	0	0	0	0
Cc1ccc(S(=O)(=O)NCc2c(Cl)cccc2Oc2ccccc2)cc1	20µM	0	0	0	0	0
O=c1c2ccccc2n(Cc2cccc(Cl)c2)c(=O)n1CCc1ccccc1	0	0	-	0	-	-
O=C(CS(=O)(=O)c1cccc2nsnc12)Nc1ccccc1	0	0	-	0	0	-
CNC(=S)NNC(=O)c1ccc(=O)n(Cc2ccc(Cl)cc2Cl)c1	0	0	0	0	0	0
O=C1c2ccsc2SCCN1Cc1ccc(F)cc1	?	0	0	0	?	0
Cc1csc(NC(=O)c2cc3c(s2)CCCC3)n1	28.2µM	0	?	0	0	?
COc1cc(C(O)c2nc(-c3ccccc3OC)cs2)ccc1F (stereo unspecified)	18µM	0	-	0	?	-
COc1ccc(N2CCN(C(=O)CCc3ccc(S(=O)(=O)NC(C)(C)C)cc3)CC2)cc1	0	0	0	0	0	0
O=C(CSc1c2c(nc3ccc(Cl)cc13)CCCC2)N1CCCCC1	16µM	0	-	0	-	-
Cc1nc(SCc2ccc(Cl)c(Cl)c2)n[nH]1	0	0	0	0	0	0
COc1ccc(C2C(C(=O)Nc3ccccc3)=C(C)Nc3nc(-c4ccccc4Cl)nn32)cc1OC (stereo unspecified)	0	?	-	0	-	-
Cc1cc(NC(=O)Cn2nnc(-c3ccccc3NC(=O)c3ccccc3F)n2)no1	0	0	0	0	0	0
Cn1[nH]c(=O)c2ccccc2c1=O	0	0	0	0	0	0
CCCOc1ccc(CSCCNC(=S)Nc2ccccc2)cc1	0	0	0	?	0	0
SMILES	TDP-43 yeast inh	FUS yeast rescue	uPA generation	Abeta rescue	aSyn rescue	BCR signal inh
Cc1ccc(S(=O)(=O)n2c([N+](=O)[O-])cnc2C)cc1C	0	0	0	0	0	0
CCc1ccc(/C=C2\SC(=S)N(CCCC(=O)N(CCO)c3ccccc3)C2=O)cc1	35µM	22µM	-	0	0	-
O=C(Cn1c(=O)[nH]n(-c2ccccc2)c1=O)N1CCCc2ccccc21	0	0	0	0	0	0
Cc1cc(C)nc(Nc2cccc(Cl)c2)n1	8.9µM	0	0	0	0	0
COc1cc(C(=O)Nc2ccc3c(c2)nc(C)n3C)cc(OC)c1OC	0	0	5.6µM	0	0	?
O=C(CSCc1ccccc1)N=Nc1c(O)[nH]c2ccccc12	0	-	0	0	0	0
Cc1ccc(Nc2nc(N)c3ccccc3n2)cc1Cl	0	0	7.94µM	0	0	?
Cc1nc(Nc2nc3c(c(=O)[nH]2)CCC3)nc2ccccc12	14µM	0	0	0	11µM	-
O=C(O)Cc1ccc(Oc2ncc(C(F)(F)F)cc2Cl)cc1	13µM	0	0	0	0	0
COc1ccc(OC)c(C(c2nnnn2C2CCCC2)N2CCN(c3ccccc3F)CC2)c1 (stereo unspecified)	32µM	0	0	0	0	0
C#CCOCCOCCOCCNc1nc(N2CCN(C(=O)CCCCCCCCCCNC(=O)[C@H](CO)n3cc(CCCSC)nn3)CC2)nc(N2CCN(C(=O)CCCCCCCCCCNC(=O)[C@H](CCCN=C(N)N)n3cc(C[C@@H](C)CC)nn3)CC2)n1	0	8.91µM	0	0	0	?
O=C(COC(=O)/C=C/c1ccco1)NCc1ccc2c(c1)OCO2	15.8µM	0	0	0	0	0
Oc1ccc(F)cc1-c1cc(-c2ccc3c(c2)OCCO3)n[nH]1	?	0	0	0	0	?
CC1(Cc2ccc(Cl)cc2)C(=O)Nc2c(Cl)cccc21 (stereo unspecified)	?	0	-	0	5.01µM	-
O=C(Nc1ccon1)c1cc2c(s1)CCCC2	0	0	-	0	0	?
Cc1cc(C(=O)N2CCN(Cc3ccccc3)CC2)ccc1[N+](=O)[O-]	0	0	0	0	0	0
Cn1nc(C(=O)NCc2ccccc2Cl)c2c1-c1ccccc1SC2	0	0	-	0	-	-
COc1ccc(Cn2c(C(=O)O)c(CNCCc3cc(OC)ccc3OC)c3ccc(C)cc32)cc1	0	28.2µM	-	0	-	-
O=C1c2ccccc2C(c2nnnn2-c2ccc3c(c2)OCCO3)N1Cc1ccc2c(c1)OCO2 (stereo unspecified)	0	0	-	0	0	-
CC1Cc2nc(SCC(=O)NCC3CCCO3)n(-c3ccccc3)c(=O)c2S1 (stereo unspecified)	0	0	-	0	22µM	-
COc1ccc(C2CN=NC23CCc2ccccc2C3=O)cc1 (stereo unspecified)	0	0	4.47µM	0	0	0
